Screening data as filed in PubChem BioAssay.
L major viab: inhibitors of Leishmania major promastigote growth; AID 1063; 200,000 compounds, 9% hits; inhibition, % at 10 µM; Leishmania major promastigotes, resazurin fluorescence viability; in the data active = inhibition above about 50%;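 note: promastigotes grown with compound for 44 hours at 28 °C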
PTEN del growth: suppresses growth of cells with PTEN deletion; AID 827; 140,000 compounds, 1.2% hits; HCT116 PTEN-null viability, CellTiter-Glo, 60 h; active compounds read low; viability, % at 10 µM;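 active = viability at or below a set limit, 4 SD under the median of all tested compounds, cut at about 3.7% in these data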;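 note: PTEN knockout HCT116 line with beta catenin targeted HCT116 as companion control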
bCat KO growth: beta-catenin-lacking colon tumor cell growth suppression; HCT116 beta-catenin knockout viability, CellTiter-Glo, 60 h; active compounds read low; viability, % at 10 µM; 140,000 compounds, 1.5% hits;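 active = viability at or under a set limit, the compound median less 4 SD, cut at about 6% in these data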;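 note: 0% = Hyamine 1622 control at 20 µM and 100% = untreated cell control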
p97 ATPase inh: human p97 ATPase inhibition; P55072; recombinant p97 ATPase, Kinase-Glo ATP luminescence, 3 h; inhibition, % at 8 µM; 220,000 compounds, 0.42% hits; AID 1481; in the data active = inhibition above about 15%;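 note: 0% = DMSO vehicle and 100% = wells lacking enzyme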
ROMK primary: modulates human ROMK potassium channel activity; Tet-inducible ROMK, thallium flux fluorescence; actives lie on both sides; AID 1918; B-score at 10 µM; P48048; 130,000 compounds, 2% hits;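 active = signal ratio slope over the read window, or its plate-corrected B-score, at least 3 SD from the plate mean, either direction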;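 note: B-score of the F/F0 ratio slope over 7 to 12 s after thallium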
Target sequence (P48048 whole entry, looked up): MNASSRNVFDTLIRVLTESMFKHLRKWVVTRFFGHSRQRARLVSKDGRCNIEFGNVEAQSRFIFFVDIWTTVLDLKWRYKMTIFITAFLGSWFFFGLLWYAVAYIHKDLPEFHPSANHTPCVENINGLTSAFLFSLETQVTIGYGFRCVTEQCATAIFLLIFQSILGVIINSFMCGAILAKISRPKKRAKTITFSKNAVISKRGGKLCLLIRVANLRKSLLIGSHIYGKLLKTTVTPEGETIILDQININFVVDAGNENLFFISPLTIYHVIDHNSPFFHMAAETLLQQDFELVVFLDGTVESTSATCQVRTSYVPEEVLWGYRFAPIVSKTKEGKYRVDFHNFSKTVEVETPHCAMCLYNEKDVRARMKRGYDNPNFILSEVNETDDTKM
Insulin prom inh: TRM-6 insulin promoter activity inhibition; TRM-6 cells (human fetal islet line), insulin promoter-eGFP reporter, imaging; reporter expression induced with tamoxifen; inhibition, % at 2 µM; 130,000 compounds, 0.9% hits; AID 1273;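 active = inhibition above the mean plus 3 SD, with well images judged a real hit on visual review, cut at about 60% in these data, passing the limit was not always enough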
* marks the source's active call; other numbers are inactive results; · = no result given. Only some compounds are listed: those with a hit (about 10% of all), similar ones and a draw of the others.

SMILES	L major viab	PTEN del growth	bCat KO growth	p97 ATPase inh	ROMK primary	Insulin prom inh
CC(C)(C)c1ccc(C(=O)N/N=C/c2ccc(OCCCF)cc2)cc1	5	·	·	2	-0.035	·
OCCN1CCN(CCSc2ccccc2)CC1	56*	99	98	4	-1.3	6
CCN1CCN(C(=S)c2ccc(Cl)cc2)CC1	88*	92	85	3	1.5	53
CN1C(=O)/C(=C/c2ccc(-c3ccccc3[N+](=O)[O-])o2)SC1=Nc1ccc(Cl)c(C(=O)O)c1	2	90	82	5	·	·
CCOC(=O)C1=C(O)/C(=C\c2ccc(CNS(=O)(=O)c3ccc(Br)cc3)o2)N=C1C	66*	97	87	3	-0.026	3
CC(C)(C)[C@@H]1C=C(C(=O)NCc2ccccc2)O[C@H](OCc2ccc(CO)cc2)C1	97*	·	·	-2	·	·
CC(C)CSc1nc2ccccc2[nH]1	16	·	·	2	0.084	·
Cc1cccc(/C=N/N2CCN(c3ccccc3)CC2)c1	-6	97	89	-6	1.1	-25
CCC(=O)Nc1ccc(N2CCN(S(C)(=O)=O)CC2)cc1	67*	94	91	-4	-0.75	26
CSc1ncc(F)c(N(CCO)CCO)n1	42	96	91	5	1.3	-156
COc1ccc(NC(=O)NC(C)C2CC3CCC2C3)cc1 (centres undefined)	25	·	·	5	1	·
Cc1cccc(N2C(=O)CC(Sc3nc(-c4ccccc4)c4cc(Cl)ccc4n3)C2=O)c1 (centres undefined)	45	85	87	10	0.32	5
CC(=O)c1cccc(CN2CCC(CO)(CCCc3ccccc3)CC2)c1	79*	·	·	-1	·	·
COc1cc(NC(=O)Cn2c(=O)n(-c3cccc(C)c3)c(=O)c3c(C)c(C)sc32)cc(OC)c1	0	63	90	1	0.81	-54
CCCNC(=S)NC1CC2CCC(C1)N2Cc1ccccc1 (centres undefined)	66*	102	83	-1	·	-11
O=C(CC1NCCc2ccccc21)Nc1ccc(Oc2ccccc2)cc1 (centres undefined)	99*	·	·	-6	-0.081	·
C/C(=N/NC(=O)c1cn(-c2cccc(C)n2)cn1)c1ccc(C)cc1	77*	103	106	2	·	43
CCNC(=S)N1CCn2cccc2C1c1ccc(F)cc1 (centres undefined)	-7	·	·	4	0	-158
COc1ccc(CN(C(=O)c2nsc(Cl)c2Cl)C(C(=O)NC2CCCC2)c2ccc(C)cc2)cc1 (centres undefined)	71*	40	37	4	-1.1	·
Nc1nc(Sc2c([N+](=O)[O-])cc(C(F)(F)F)cc2[N+](=O)[O-])n[nH]1	·	·	·	5	·	·
Cc1ccccc1NC(=O)N(CCc1nc2ccccc2[nH]1)Cc1ccccc1	58*	81	94	0	-0.41	-31
CCOC(=O)c1c(NC(=S)Nc2ccccc2)sc2c1CCN(CC)C2	98*	75	79	0	-0.39	-42
Cc1ccccc1CN(C)CC(=O)NC(C)CCc1ccccc1 (centres undefined)	9	·	·	-1	-1	·
COc1cccc(-c2cc3nc4c(c(N5CCC6(CC5)OCCO6)n3n2)CCC4)c1	27	·	·	13	-1.1	·
CNC(=S)N/N=C/c1ccc(OCC(=O)Nc2c(C)cc(C)cc2C)c(OC)c1	-2	57	56	2	·	·
SMILES	L major viab	PTEN del growth	bCat KO growth	p97 ATPase inh	ROMK primary	Insulin prom inh
CCOC(=O)c1c(C2COc3ccccc3O2)csc1NC(=O)c1ccccc1 (centres undefined)	7	0.5*	0.8*	2	-0.54	·
c1ccc(OCCOCCN2CCOCC2)cc1	5	101	95	2	2.5	-55
O=C(CCc1ccccc1)N1CCN(c2ccc(Cl)cc2)CC1	-1	85	93	0	-1.4	38
COc1ccc(-c2nc(CN3CCN(c4cc(C)nc(C)c4)CC3)c(C)o2)c2ccccc12	100*	·	·	2	-2.1	-25
CC1=C(C(=O)OC2CCCC2)C(c2ccc(C)o2)C2=C(CC(c3cccs3)CC2=O)N1 (centres undefined)	83*	73	73	1	·	-25
CC(C)Oc1cccc(C(=O)C2CCCN(Cc3cccn3-c3cccnc3)C2)c1 (centres undefined)	·	·	·	-10	·	·
Cc1ccc(S(=O)(=O)c2nc(-c3cccs3)oc2NCCCN(C)C)cc1	98*	92	76	0	-0.52	-58
COc1ccccc1-n1c(O)c(C=NCc2ccccn2)c2ccccc2c1=O	·	·	·	15*	·	·
O=C(COC(=O)c1ccc([N+](=O)[O-])o1)c1ccccc1	-3	89	83	4	1	-25
CN1CCN(c2ccc(S(=O)(=O)N3CCCCC3)cc2NC(=O)c2ccc3ccccc3c2)CC1	27	1.4*	2.3*	1	-1.6	10
CC(C)(C)c1ccc(C(=O)Nc2cccc3c(=O)[nH][nH]c(=O)c23)cc1	-6	94	94	4	-2.2	33
CCC1(C)N=C(c2ccc3c(c2)OCO3)CC(c2ccccc2O)N1 (centres undefined)	95*	64	51	5	-2	-23
CCOc1cc2c(cc1OCC)C(c1ccccc1OC)OC(=O)C2 (centres undefined)	-1	97	96	-3	0.15	47
Cc1ccc(N2C(S)=C(C#N)C(=O)NC2c2cccs2)cc1 (centres undefined)	61*	61	58	8	-0.37	-36
Cc1ccc(S(=O)(=O)Oc2cccc(/C=N/Nc3ccc(C(=O)O)cc3)c2)cc1	·	·	·	7	·	·
CC1CC(C)CN(CCCn2c(=S)[nH]c3ccccc3c2=O)C1 (centres undefined)	89*	105	95	-6	0.5	16
COc1ccc(C(=O)NCC(=O)OCC(=O)Nc2sccc2C#N)cc1OC	-6	·	·	3	0.3	·
CCN(CC)CCn1c(=N)n(CC(O)COc2cccc(C)c2)c2ccccc21 (centres undefined)	100*	·	·	-5	-2.5	·
Cc1ccc(-n2c(O)c(C=NCc3ccccn3)c3ccccc3c2=O)cc1	4	93	93	4	0.005	0
Cc1ccc(S(=O)(=O)NCC(=O)OCC(=O)c2c(N)n(C)c(=O)n(C)c2=O)cc1	-3	98	96	6	1.1	-85
CC(C)N1C(=O)/C(=C/c2nc3ccccc3c(=O)n2-c2ccccc2)c2ccccc21	100*	2.1*	2.5*	6	·	39
CN(Cc1nc(Cc2cccc(F)c2)no1)CC1CCOCC1	-2	·	·	-5	-0.31	·
O=C(N/N=C/c1ccc2cccc(OCc3ccccc3)c2n1)c1ccc(Br)cc1	75*	55	59	0	0.9	·
CC(NC(=O)Nc1nnc(C(F)(F)F)s1)(C(F)(F)F)C(F)(F)F	43	1.8*	2.4*	1	-3.5*	35
COc1ccc(NC(=O)COC(=O)CNS(=O)(=O)c2ccc(F)c(F)c2F)cc1OC	1	94	89	-6	·	-21
SMILES	L major viab	PTEN del growth	bCat KO growth	p97 ATPase inh	ROMK primary	Insulin prom inh
CCN(CCCn1c(=S)[nH]c2ccc(N3CCOCC3)cc2c1=O)c1ccccc1	13	·	·	-3	0.5	-6
O=C(/C(=C/O)N=Nc1ccc(Cl)cc1)c1ccncc1	100*	0.8*	0.6*	3	·	-7
O=C(CC12CC3CC(CC(C3)C1)C2)N/N=C/c1ccc([N+](=O)[O-])o1	99*	111	103	9	·	·
Cc1cccc(NC(=S)N=Nc2c(O)[nH]c3ccccc23)c1	97*	15	16	2	-0.23	-47
COc1cc(OC)c(-c2c3cc(O)c(=O)cc-3oc3cc(O)c(O)cc23)cc1OC	-5	79	74	4	·	-150
C/C(=N\NC(=O)Cn1c(-c2ccccn2)nc2ccccc21)c1ccccc1	68*	89	88	4	·	5
CC(C(=O)O)N1CCCCC1 (centres undefined)	·	·	·	1	0.58	·
COc1ccc(CN2C(=O)c3ccccc3C2=O)cc1C(=O)OC(C)C(=O)NC(N)=O (centres undefined)	-4	96	96	1	-0.42	16
